Data published in PubChem BioAssay (NCATS).
Results filed as inconclusive are left out. The source made the active and inactive calls. The call rests on the fitted dose curve; in most records, active means well fitted inhibition curve with a large enough effect; inconclusive means small, poorly fitted or top-dose-only effect; inactive means flat fitted curve, though single readings scatter.

Tests used:
CRL-7250 = normal cell line; test: Cytotoxic Profiling of Annotated Libraries Using Quantitative High-Throughput Screening (AID 1296008); conditions: Five cell lines viability, CellTiter-Glo ATP luminescence, 48-72 h; max response: stronger effect = lower value; on max response: on the % scale 0 is the no-effect control and ±100 the full control effect
How it was run: (§1)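 Compounds were pin-transferred onto cells and incubated 48 or 72 hr at 37 degree Celsius, 95% humidity. CellTiter-Glo was added, plates sat 10 min at room temperature, then ATP-coupled luminescence was imaged as the viability read-out.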

HEK293 = test: as above; conditions: Five cell lines viability, CellTiter-Glo ATP luminescence, 48-72 h; max response: stronger effect = lower value
How it was run: as §1

NIH3T3 = test: as above; conditions: Five cell lines viability, CellTiter-Glo ATP luminescence, 48-72 h; max response: stronger effect = lower value
How it was run: as §1

MCC-13 = test: qHTS assay to identify novel small-molecules to repurpose for Merkel cell carcinoma treatment (AID 1296009); conditions: MCC and control cell lines, CellTiter-Glo viability, 72 h; series mostly up to 46 µM
How it was run: (§2)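 Luminescence from CellTiter-Glo, read 10 min after addition at room temperature, reported viability following a 72 hr, 37 degree celsius treatment with NPC or MIPE compounds in titration; values normalized to plate controls.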

MKL-1 = test: as above; conditions: MCC and control cell lines, CellTiter-Glo viability, 72 h; series mostly up to 46 µM
How it was run: as §2

MKL-2 = test: as above; conditions: MCC and control cell lines, CellTiter-Glo viability, 72 h; series mostly up to 46 µM
How it was run: as §2

MCC-26 = test: as above; conditions: MCC and control cell lines, CellTiter-Glo viability, 72 h; series mostly up to 46 µM
How it was run: as §2

HaCat [1] = test: Cytotoxic Profiling of Annotated Libraries Using Quantitative High-Throughput Screening (AID 1296008); conditions: Five cell lines viability, CellTiter-Glo ATP luminescence, 48-72 h; max response: stronger effect = lower value; on max response: on the % scale 0 is the no-effect control and ±100 the full control effect
How it was run: as §1

KB-3-1 = test: as above; conditions: Five cell lines viability, CellTiter-Glo ATP luminescence, 48-72 h; max response: stronger effect = lower value
How it was run: as §1

HEK293T = test: qHTS assay to identify novel small-molecules to repurpose for Merkel cell carcinoma treatment (AID 1296009); conditions: MCC and control cell lines, CellTiter-Glo viability, 72 h; at 44.8 µM (top of the series) unless noted
How it was run: as §2

HACAT [2] = test: as above; conditions: MCC and control cell lines, CellTiter-Glo viability, 72 h; at 44.8 µM (top of the series) unless noted
How it was run: as §2

P94_40 = test: qHTS profiling for inhibitors of Plasmodium falciparum proliferation (AID 504749); conditions: P. falciparum in erythrocytes, SYBR Green DNA, 72 h; series mostly up to 28.7 µM
How it was run: (§3)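 Fluorescence of SYBR Green-bound parasite DNA, read at 485/535 nm, served as the growth measure. Infected erythrocytes were cultured with compound 72 h; artemisinin (0.29 uM) and DMSO wells defined the normalization range.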

PAD = test: as above; conditions: P. falciparum in erythrocytes, SYBR Green DNA, 72 h; series mostly up to 28.7 µM
How it was run: as §3

PC15 = test: as above; conditions: P. falciparum in erythrocytes, SYBR Green DNA, 72 h; series mostly up to 28.7 µM
How it was run: as §3

PC26 = test: as above; conditions: P. falciparum in erythrocytes, SYBR Green DNA, 72 h; series mostly up to 28.7 µM
How it was run: as §3

SC27B = test: as above; conditions: P. falciparum in erythrocytes, SYBR Green DNA, 72 h; series mostly up to 28.7 µM
How it was run: as §3

TAB109 = test: as above; conditions: P. falciparum in erythrocytes, SYBR Green DNA, 72 h; series mostly up to 28.7 µM
How it was run: as §3

TAB113 = test: as above; conditions: P. falciparum in erythrocytes, SYBR Green DNA, 72 h; series mostly up to 28.7 µM
How it was run: as §3

TAB165 = test: as above; conditions: P. falciparum in erythrocytes, SYBR Green DNA, 72 h; series mostly up to 28.7 µM
How it was run: as §3
Further: nearly all actives have a fitted effect of over 60% in size.
Potency means the concentration at half of the fitted maximal effect.

O=c1[nH]sc2cc(Cl)ccc12
active: Potency (MCC-13) 6.68 µM
inactive: max response (CRL-7250) -108% | max response (HEK293) -119% | max response (NIH3T3) -92.7% | Potency (MKL-1) | Potency (MKL-2)

COCCc1ccc(OCC2CO2)cc1 (stereo unspecified)
inactive: max response (CRL-7250) 1.12% | max response (HEK293) 1.88% | max response (NIH3T3) -4.27% | Potency (MCC-13) | Potency (MCC-26) | Potency (MKL-1) | Potency (MKL-2)

CN1Cc2cc(C(=O)N3CCC(C4CCNCC4)CC3)ccc2NC(CC(=O)O)C1=O (stereo unspecified)
inactive: max response (CRL-7250) 0.285% | max response (HEK293) -6.55% | max response (HaCat [1]) -7.2% | max response (NIH3T3) -2.76% | Potency (MCC-13) | Potency (MKL-1) | Potency (MKL-2)

C[C@H](CN1CCCC1)C(=O)c1ccc(C(F)(F)F)cc1
inactive: max response (CRL-7250) 3.63% | max response (HEK293) -20.1% | max response (KB-3-1) 4.58% | max response (NIH3T3) -14.5% | Potency (MCC-13) | Potency (MCC-26) | Potency (MKL-1)

CO[C@@H]1[C@@H](OC)[C@H](C)[C@@](O)(CC(=O)O)O[C@H]1[C@H](C)[C@H]1O[C@@]2(CC[C@@](C)([C@H]3CC[C@@](C)([C@@H]4O[C@@H]([C@H]5O[C@](C)(O)[C@H](C)C[C@@H]5C)C[C@@H]4OC4C[C@H](OC)[C@@H](OC)[C@H](C)O4)O3)O2)C[C@H](O)[C@H]1C (stereo partly specified)
active: Potency (CRL-7250) 0.944 µM | Potency (HEK293) 0.237 µM | Potency (KB-3-1) 16.4 µM | Potency (NIH3T3) 6.68 µM | Potency (MCC-13) 2.99 µM | Potency (MKL-1) 0.376 µM | Potency (MKL-2) 0.211 µM

O=C(O)Cc1ccccc1Oc1ccc(Cl)cc1Cl
inactive: max response (CRL-7250) 1.12% | max response (HEK293) 3.66% | outcome (KB-3-1) | max response (NIH3T3) -11.6% | Potency (MCC-13) | Potency (MCC-26) | Potency (MKL-1) | Potency (MKL-2)

CN1[C@@H]2CC[C@H]1CC(NC(=O)n1c(=O)[nH]c3ccccc31)C2 (stereo partly specified)
inactive: max response (CRL-7250) -3.19% | max response (HEK293) -4.57% | max response (KB-3-1) -6.43% | max response (NIH3T3) 1.08% | Potency (MCC-13) | Potency (MCC-26) | Potency (MKL-1) | Potency (MKL-2)

O=C(Nc1ccc(S(=O)(=O)N2CCOCC2)cc1)c1cc(Cl)ccc1NS(=O)(=O)c1ccc(Cl)s1
inactive: max response (CRL-7250) -9.47% | outcome (HEK293) | max response (KB-3-1) -23.1% | outcome (NIH3T3) | outcome (HEK293T) | Potency (MCC-13) | Potency (MCC-26) | Potency (MKL-1) | Potency (MKL-2)

CCCCCCCCCCCCCCCCCCN(C)C
inactive: max response (CRL-7250) -11.6% | max response (HEK293) -2.54% | max response (NIH3T3) 0.657% | Potency (MCC-13) | Potency (MCC-26) | Potency (MKL-1) | Potency (MKL-2)

NS(=O)(=O)c1cc2c(cc1Cl)CN(C1CCCCC1)C2=O
inactive: max response (CRL-7250) -6.27% | outcome (HEK293) | max response (NIH3T3) 4.87% | outcome (HEK293T) | Potency (MCC-13) | Potency (MCC-26) | Potency (MKL-1) | Potency (MKL-2)

Nc1ccc2c(c1)CN1C(=O)c3ccccc3C1=N2
active: Potency (CRL-7250) 8.2 µM | Potency (HEK293) 5.8 µM | Potency (NIH3T3) 7.31 µM
inactive: Potency (MCC-26) | Potency (MKL-2)

CCC(=O)O[C@]1(C(=O)COC)[C@@H](C)C[C@H]2[C@@H]3CCC4=CC(=O)C=C[C@]4(C)C3(F)[C@@H](O)C[C@@]21C (stereo partly specified)
inactive: outcome (CRL-7250) | max response (HEK293) -13.2% | outcome (HaCat [1]) | outcome (HACAT [2]) | Potency (MCC-13) | Potency (MCC-26) | Potency (MKL-1) | Potency (MKL-2)

CCCCCCCCCCCC[N+](C)(C)Cc1ccccc1
active: Potency (CRL-7250) 4.22 µM | Potency (HEK293) 0.841 µM | Potency (HaCat [1]) 4.73 µM | Potency (NIH3T3) 6.68 µM | Potency (MCC-26) 23.7 µM | Potency (MKL-1) 1.06 µM | Potency (MKL-2) 0.0944 µM

c1ccc2occc2c1
inactive: max response (CRL-7250) -10.5% | max response (HEK293) -7.13% | max response (KB-3-1) -9.71% | max response (NIH3T3) -3.85% | Potency (MCC-13) | Potency (MCC-26) | Potency (MKL-1) | Potency (MKL-2)

CCCCCCCCCCCCCCCCCCNC(=O)OC1CCN(C(=O)OC[C@H](COC(=O)N(Cc2cccc[n+]2CC)C(=O)c2ccccc2OC)OC)CC1
active: Potency (CRL-7250) 8.41 µM | Potency (HEK293) 7.5 µM | Potency (KB-3-1) 6.51 µM | Potency (MKL-1) 11.9 µM | Potency (MKL-2) 2.66 µM

CCOC(=O)CN1CCCC1=O
inactive: max response (CRL-7250) 1.6% | max response (HEK293) -12.9% | max response (HaCat [1]) -7.15% | outcome (NIH3T3) | Potency (MCC-13) | Potency (MKL-1) | Potency (MKL-2)

CCCCCOc1ccccc1/C(=C\SC)n1ccnc1
inactive: max response (CRL-7250) -4.59% | max response (NIH3T3) -29.1% | Potency (MCC-13)
active: Potency (HEK293) 26.6 µM

Nc1c2ccccc2nc2ccccc12
active: Potency (P94_40) 5.62 µM | Potency (PAD) 7.94 µM | Potency (PC15) 11.2 µM | Potency (PC26) 15.1 µM | Potency (SC27B) 10 µM | Potency (TAB109) 7.08 µM | Potency (TAB113) 10 µM | Potency (TAB165) 8.91 µM | Potency (CRL-7250) 8.41 µM | Potency (HEK293) 5.96 µM | Potency (NIH3T3) 21.1 µM | Potency (MCC-13) 18.8 µM | Potency (MKL-1) 3.35 µM

Cc1ccc(C(=O)C(=O)O)cc1C
inactive: max response (CRL-7250) -7.54% | outcome (HEK293) | max response (NIH3T3) 2.73% | outcome (HEK293T) | Potency (MCC-13) | Potency (MCC-26) | Potency (MKL-1) | Potency (MKL-2)

C[C@@H]1C[C@H]2[C@@H]3CCC4=CC(=O)C=C[C@]4(C)[C@@]3(F)[C@@H](O)C[C@]2(C)[C@@]1(O)C(=O)COC(=O)c1ccncc1
inactive: max response (CRL-7250) -11% | max response (HEK293) -6.52% | max response (NIH3T3) -6.36% | Potency (MCC-13) | Potency (MCC-26) | Potency (MKL-1) | Potency (MKL-2)

Nc1ccc2cc3ccc(N)cc3nc2c1
active: Potency (CRL-7250) 7.5 µM | Potency (HEK293) 2.37 µM | Potency (HaCat [1]) 3.76 µM | Potency (MCC-13) 13.3 µM | Potency (MKL-1) 4.22 µM
